Most compounds without a hit are left out; they make up all but 1.2% or so of the library.
rTrxR1 inhibitor: inhibitors of rat thioredoxin reductase 1; O89049; recombinant rTrxR1, NADPH fluorescence consumption, selenite substrate; Potency, µM (top dose mostly 114 µM), without a hit: top-dose activity change, negative = inhibition, most hits filed as inhibitors; hit rate 1% among 390,000; also: potency is read from the fitted curve at half-maximal effect; nearly all actives have a fitted effect of over 65% in size
Target sequence (O89049 whole entry, looked up): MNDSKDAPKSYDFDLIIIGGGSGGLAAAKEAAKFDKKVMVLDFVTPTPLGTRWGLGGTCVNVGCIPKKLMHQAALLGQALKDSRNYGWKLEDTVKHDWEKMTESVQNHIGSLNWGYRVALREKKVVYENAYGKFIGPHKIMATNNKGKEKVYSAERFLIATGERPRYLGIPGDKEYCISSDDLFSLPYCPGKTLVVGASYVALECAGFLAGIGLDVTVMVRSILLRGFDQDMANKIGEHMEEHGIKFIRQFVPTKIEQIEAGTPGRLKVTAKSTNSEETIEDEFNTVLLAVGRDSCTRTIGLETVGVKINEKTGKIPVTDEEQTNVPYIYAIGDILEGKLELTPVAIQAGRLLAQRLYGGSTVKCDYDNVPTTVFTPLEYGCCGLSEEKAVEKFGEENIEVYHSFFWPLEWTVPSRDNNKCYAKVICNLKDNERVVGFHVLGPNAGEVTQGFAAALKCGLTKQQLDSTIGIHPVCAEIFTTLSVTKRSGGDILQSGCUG
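Rat TrxR1 (90 nM in the dispensed reagent) was pre-reduced with 400 uM NADPH for 5 min at room temperature, then incubated with compound for 15 min. After 400 uM selenite was added, NADPH fluorescence (Ex 340/Em 450 nm) was followed for 8 min.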
PKM2 activator: PKM2 (human) enzyme activation. Potency, µM (top dose mostly 57.5 µM), without a hit: top-dose activation, actives largely listed as activators. hit rate 0.34% among 260,000. purified PKM2, Kinase-Glo ATP luminescence, activation; response scale: 0% is enzyme alone, no compound. P14618; also: potency is read from the fitted curve at half-maximal effect; nearly all actives have a fitted effect of over 55% in size
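Purified hPK-M2 (>95%) run at intermediate activity with 0.1 mM ADP and 0.5 mM PEP in 50 mM imidazole pH 7.2, KCl, MgCl2; 1 h room temperature. ATP formed read by Kinase-Glo luminescence; normalized to uninhibited and no-enzyme controls.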
TrxR1 substrate: substrates of rat thioredoxin reductase 1; O89049; purified TrxR1 substrate turnover, NADPH consumption readout; Potency, µM (doses to about 114 µM), without a hit: at the highest dose activity change, negative = substrate turnover; hit rate 0.01% among 390,000; AID 588456; also: potency is read from the fitted curve at half-maximal effect; nearly all actives have a fitted effect of over 50% in size
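Rat TrxR1, dispensed at 90 nM, was prereduced with 400 uM NADPH (final) for 5 min at ~22 deg C, then incubated with compound 15 min before 400 uM selenite. A first-read NADPH fluorescence drop versus no-compound background flagged substrates.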
GALK inhibitor: blocks human galactokinase activity | P51570 | Purified GALK, Kinase-Glo residual ATP luminescence | Potency, µM (doses to about 57.5 µM), inactives show at the highest dose activity change, negative = inhibition, usual class: inhibitors | hit rate 0.007% among 270,000 | AID 1868; also: potency is read from the fitted curve at half-maximal effect
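GALK at 5 nM final was combined with compound, 35 uM ATP and 100 uM galactose in HEPES pH8.0 with MgCl2 and DTT. The reaction ran one hour at room temperature before luminescent ATP detection.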
PI4K2A block: blocks human PI4K2A kinase activity | Q9BTU6 | purified PI4K2A, ADP-Glo luminescence, 1 h; active compounds read low | activity change, negative = inhibition, % at 76.9 µM | hit rate 0.13% among 420,000 | AID 1346378; in the data active = activity change below about -50%; inconclusive = mostly about -30% to -49%;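 also: -100% = wells without enzyme as full effect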
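In this quantitative HTS, ADP production by PI4K2A was quantified luminescently after 1 h at ambient temperature; 100 microM adenosine served as plate-quality control.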
* marks the source's active call; other numbers are inactive results; ? = inconclusive; . = not tested or not shown; [ ] = remark or other dose. Unless noted, calls follow the shape of the dose curve; as a rule, active = well fitted curve in the direction sought with a large enough effect; inconclusive = small, poorly fitted or top-dose-only effect, or another doubt; inactive = no such curve, though single readings can be large; an effect the other way counts as inactive or inconclusive. Unless noted, % is scaled to controls: 0 for no effect and ±100 for the full control effect.

SMILES | rTrxR1 inhibitor | PKM2 activator | TrxR1 substrate | GALK inhibitor | PI4K2A block
COc1ccc2c(c1)CN1CN(Cc3ccc(F)cc3)S(=O)(=O)CC21 (stereo unspecified) | . | . | . | . | -3
O=C(CCc1nc2ccccc2s1)N1CCN(S(=O)(=O)c2cccs2)CC1 | -3% | ? | -8% | 3% | -7
COc1cccc(N2CCN(C(=O)C3CCN(S(=O)(=O)c4cccc5nonc45)CC3)CC2)c1 | -1%[57.1 µM] | . | -4%[57.1 µM] | . | -2
Cc1ccc(NC(=S)NC(=O)C2CCC2)cc1C | 50µM* | -4% | 3% | -3% | 2
CN(CCOC(=O)/C=C/c1ccco1)Cc1ccccc1 | 45µM* | ? | -1% | 0% | -19
C=CC1=C2C=C(C3CC3)N(CCCCO)C=C2C(=O)C(C)(OC(=O)c2ccco2)C1=O (stereo unspecified) | . | 1%[11.5 µM] | . | . | .
CCC[C@H]1[C@@H](NC(=O)c2cccc(C(F)(F)F)c2)CC[C@@]23CCCN2C(=O)CCC[C@@H]13 | . | . | . | . | -1
Cc1cc(C)c(NC(=O)Cn2nc(-c3ccncc3)ccc2=O)c(C)c1 | 7%[57.1 µM] | . | -4%[57.1 µM] | . | -9
O=c1oc2ccc(NS(=O)(=O)c3cccc4cccnc34)cc2s1 | 46% | 14µM* | 2% | 9% | -15
COc1ccccc1NC(CC(=O)c1ccccc1)C(=O)OCC(=O)c1ccc(F)cc1 (stereo unspecified) | 35µM* | ? | -2% | 0% | 0
COc1ccc(-c2cc(OC(=O)c3ccc(Cl)cc3)c3c(C)oc(C)c3c(=O)c2)cc1 | 50µM* | . | -7% | . | -2
C[C@H]1[C@@H](NCc2ccccc2)CC[C@@]23CCCN2C(=O)CCC[C@@H]13 | . | . | . | . | 0
O=C(On1c(-c2ccccc2)nc2ccccc2c1=O)c1ccco1 | 5µM* | 18% | 9% | -3% | 2
O=S1(=O)c2ccc(N3CCC[C@@H]3CO)cc2O[C@@H]2CCN1C2 | . | . | . | . | -4
O=C(CCNc1cc(Cl)cc(Cl)c1)c1cccs1 | 28µM* | -1% | 3% | 5% | 2
O=C1CC(N(O)C2CC(=O)N(Cc3ccccc3)C2=O)C(=O)N1Cc1ccccc1 (stereo unspecified) | ? | -1% | 10%[57.1 µM] | 4% | 12
CCn1c(SCC(=O)Nc2cccc(NC(C)=O)c2)nnc1-c1ccco1 | -9%[57.1 µM] | -5% | 9%[0.0914 µM] | 7% | 0
CCOC(=O)c1ccc(N2C(=O)C3C(C2=O)C(C(=O)c2ccc(Cl)cc2)N2CCCC32)cc1 (stereo unspecified) | 3.5µM* | 11% | -1% | -2% | -3
Cc1cc(Nc2c(C)n(C)n(-c3ccccc3)c2=O)n2c(nc3ccccc32)c1C#N | 35µM* | 2% | 5% | -4% | -4
S=c1[nH]nc(Cc2sc(-c3ccccc3)nc2-c2ccccc2)o1 | -13%[57.1 µM] | 7% | -7% | 28µM* | 5
Cc1ccc2[nH]c(=O)c(CN(CCCO)Cc3nnnn3Cc3ccccc3)cc2c1 | 20µM* | . | 5% | . | .
COc1cccc(CNc2sc3c(c2C(=O)Nc2ccc(OC)cc2OC)CCC3)c1 | -24%[57.1 µM] | . | 1%[57.1 µM] | . | -10
CCCC[C@@H]1C[C@H]1C(NS(=O)(=O)c1cccc2cccnc12)c1ccc(-c2ccccc2)cc1 (stereo partly specified) | . | 3% | . | . | .
O=S(=O)(CC(CN1CCCC1)N1CCCC1)c1ccc2ccccc2c1 (stereo unspecified) | 8.9µM* | -5% | 7% | -4% | 2
CC(=O)Nc1ccc(C(=O)COC(=O)CCS(=O)(=O)c2ccccc2)cc1 | 5% | . | -3% | . | -2
SMILES | rTrxR1 inhibitor | PKM2 activator | TrxR1 substrate | GALK inhibitor | PI4K2A block
O=[N+]([O-])c1cc(S(=O)(=O)NCCN2CCOCC2)ccc1Sc1nnnn1-c1ccccc1 | 20µM* | 3% | -4% | -1% | 5
COc1cc(NCCCC(C)N)c2ncccc2c1 (stereo unspecified) | -25% | -14% | -7% | 0% | -51*
Nc1ccc2nc(CCCCCCc3nc4ccc(N)cc4[nH]3)[nH]c2c1 | 20% | 13µM* | 3% | 10% | 5
C[S+](C)CC(=O)c1ccc2ccccc2c1 | -9% | . | -4% | . | .
C#CCOCCOCCOCCNc1nc(N2CCN(C(=O)[C@H](CCCCN)n3cc(CN)nn3)CC2)nc(N2CCN(C(=O)[C@H](CCCCN)n3cc([C@@H](N)[C@H](C)CC)nn3)CC2)n1 | 45µM* | . | 12% | . | 0
Fc1cccc(-n2ncc3c2ncn2nc(Cc4ccccc4)nc32)c1 | 11% | . | 4% | . | 4
Cc1ccc(/C=C/C(=O)c2ccccc(=O)c2O)c(C)c1 | -67% | 21% | 1%[57.1 µM] | . | -2
C=C1CC(COc2cc(=O)oc3ccccc23)(c2ccccc2)OC1=O (stereo unspecified) | 32µM* | . | -7% | . | 11
COc1cccc(/C=C/C(=O)OCC(=O)Nc2ccc(Cl)c(S(=O)(=O)N(C)C)c2)c1 | -22%[57.1 µM] | 0% | -4%[57.1 µM] | 0% | 1
O=C(Nc1nonc1-c1ccc(Br)cc1)c1ccco1 | 3% | . | -8% | . | -4
CN(C)c1ccc(/C=N/NC(=O)c2ccccn2)cc1 | -3%[57.1 µM] | -54% | -3%[57.1 µM] | 19% | -50*
O=C1C(Cl)=C(NCCCO)C(=O)c2ccccc21 | -18% | -4% | -13% | -1% | -13
O=C(c1cc(-c2ccco2)nn1-c1cccc(Cl)c1)N1CCCCC1 | 14µM* | ? | 11% | 0% | -16
CN(C)S(=O)(=O)c1cccc(NC(=O)COC(=O)c2ccc([N+](=O)[O-])o2)c1 | 25µM* | 2% | -7% | -3% | -5
C=CCN1C(=O)[C@@H](CC(=O)NCCC(C)C)[C@]2(C(=O)OCC)CCCCC/C=C/12 | . | . | . | . | -5
O=C(NC1CCCC1)c1ccc2nc(-c3ccco3)c(-c3ccco3)nc2c1 | 3.2µM* | 16% | 9%[57.1 µM] | -3% | ?
C[C@H](NC(=O)c1ccc(Cl)cc1)C(=O)OCn1nnc2ccccc2c1=O | 1% | . | 0% | . | 1
CCCCCC(=O)Nc1cc(S(=O)(=O)N2CCCCC2)ccc1N1CCCCC1 | 12%[57.1 µM] | . | 0%[57.1 µM] | . | 1
COc1ccc(NC(=O)CCS(=O)(=O)c2nc(-c3ccc4c(c3)OCO4)cc(C(F)(F)F)n2)cc1 | ? | . | -6% | . | 1
CCOc1ccccc1NC(=O)c1sc2nc3c(cc2c1N)CN(Cc1ccccc1)CC3 | 34% | . | 17% | . | -1
COc1ccc(OC)c(NC(=O)CSc2ccc(-c3ccco3)nn2)c1 | 4µM* | 3% | -5% | -7% | -19
CCOC(=O)c1c(-c2ccc(C)o2)csc1NC(=O)CSc1ncn[nH]1 | 40µM* | ? | -5% | -1% | -4
CCOC(=O)c1c(-c2ccc(C)o2)csc1NC(=S)NC(=O)N(C)C | 11µM* | ? | -2% | 4% | 0
Cc1cc(NC(=O)CCS(=O)(=O)c2nc(-c3ccccc3)cc(C(F)(F)F)n2)no1 | 18µM* | -2% | 13%[57.1 µM] | -2% | 13

High-throughput results (PubChem BioAssay)
